Our source for the inhibition values is PubChem BioAssay AID463190 (Sanford-Burnham Center for Chemical Genomics, 2010).

Structures are written as SMILES. The whole screen tested about 330,000 compounds, of which about 7,300 (2.2%) were called active. This is one part of a sample in which actives are shown more often than they occur.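 The calls were made as follows: active = inhibition of at least 40%; inactive = the rest.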

The test is described as follows: growth inhibition of tim10-1 ts yeast – luminescence, uHTS, primary screen (AID 463190).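 Also: mutant grown at 25 °C; 0% = DMSO wells with yeast and 100% = wells holding no yeast.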 The settings on record: S. cerevisiae tim10-1 ts strain growth, BacTiter-Glo, 24 h; at 20 µM; active compounds read high.
`CCCC(C)C(=O)NCc1ccncc1` (stereo unspecified): the inhibition is 27.9% (inactive).

On to `CCn1c(SCC(=O)Nc2cc(C)c(Cl)cc2OC)nnc1-c1ccco1`, for which the inhibition is 14% (inactive).

In the case of `Cc1ccc(CC(=O)Nc2ccc(S(=O)(=O)N3CCOCC3)cc2)cc1C`, the inhibition is 19% (inactive).

Take `Cc1cc(C)n(CCNCc2c(C(=O)N3C[C@@H](C)O[C@@H](C)C3)nc3ccc(Cl)cn23)n1`: the inhibition is 5.77% (inactive).

In the case of `O=C(CNC(=O)c1ccccc1)NCC(=O)OCc1ccc(Cl)cc1`, the inhibition is -23.2% (inactive).

With `c1ccc(-c2cnc(CN3CCN(c4ccccc4)CC3)o2)cc1`, the inhibition was 2.4% (inactive).

As to `COc1ccc(Cl)cc1NC(=O)CN1CCN(C(=O)N2CCOCC2)CC1`, the inhibition was 1.52% (inactive).

As for `Cc1[nH]c2ccc(C(=O)N3CCN(C)CC3)cc2c1C`, the inhibition was -12.6% (inactive).

For the molecule `O=C(O)C1CCCN1S(=O)(=O)c1ccc(Br)cc1` (stereo unspecified), the inhibition is -5.99% (inactive).

`CCOC(=O)N/N=C/c1cccnc1`: the inhibition is 5.36% (inactive).

Consider `O=C(CSc1nnc(Cn2cnc3ccccc32)o1)c1ccccc1`, for which the inhibition is 24.1% (inactive).

Consider `O=C(C(=O)N1CCc2ccccc2C1)c1c[nH]c2ccccc12`, for which the inhibition is 40.7% (active).

Turning to `COC(=O)c1cccc(N(C(=O)c2ccco2)C(C(=O)NC2CCCC2)c2ccco2)c1` (stereo unspecified), the inhibition is 3.43% (inactive).

Turning to `COc1ccc(-c2onc(C)c2-c2ccc3c(c2)OCCO3)c(O)c1`, the inhibition was 22.7% (inactive).

In the case of `Nc1ccc(-c2nnc(-c3ccc(-c4ccccc4)cc3)o2)cc1`, the inhibition was 45.9% (active).

Consider `CS(=O)(=O)c1ccc(C(=O)OCC(=O)NNC(=O)COc2ccc(Cl)cc2)cc1`, for which the inhibition is -15.1% (inactive).

In the case of `O=C(Nc1cccc([N+](=O)[O-])c1)N1CCc2ccccc2C1`, the inhibition was 13.3% (inactive).

As to `COc1nc(NCc2ccc(Cl)cc2)nc(OC)n1`, the inhibition is 6.89% (inactive).

As to `CCOC(=O)Cc1csc(SCC(=O)NC(C)C23CC4CC(CC(C4)C2)C3)n1` (stereo unspecified), the inhibition is 43.5% (active).

With `O=S(=O)(Nc1ccc2[nH]ncc2c1)c1ccccc1Cl`, the inhibition is 6% (inactive).

Turning to `CSc1ccc(CN2C(=O)NC3(CCCCCC3)C2=O)cc1`, the inhibition was 23.7% (inactive).

Take `COC(=O)CSc1snnc1-c1ccc(Cl)c(Cl)c1`: the inhibition was 47.3% (active).

Consider `Cc1[nH]c2ccccc2c1/C=C(/C#N)C(=O)NC(C)C`, for which the inhibition is 20.4% (inactive).

Regarding `COc1ccc(CCNc2nc3ccc(C)cc3n3cnnc23)cc1OC`, the inhibition is 2.87% (inactive).

Take `Cc1ccc(S(=O)(=O)NCC2CCC(C(=O)N3CCOCC3)CC2)cc1` (stereo unspecified): the inhibition is 9.53% (inactive).

Regarding `CCSC(C)CC1C/C(=N/O)c2c(C)noc2C1` (stereo unspecified), the inhibition is -9.02% (inactive).

Regarding `COc1cccc(-c2nn(C)c3sc(C(=O)N4CCN(c5ccccc5)CC4)cc23)c1`, the inhibition was 24.7% (inactive).

For `COc1ccc(-c2c(C#Cc3ccccc3)c3ccccc3n2C)cc1`, the inhibition was 14.3% (inactive).

For `Cc1ccc(C(=O)C(C)OC(=O)Cc2n[nH]c(=O)c3ccccc23)cc1C` (stereo unspecified), the inhibition is -2.29% (inactive).

Regarding `O=[N+]([O-])c1ccc(N/N=C/c2ccccc2)cc1`, the inhibition was 40.7% (active).

In the case of `Cn1c(C(=O)OC(C(=O)NC2CCCCC2)c2ccccn2)cc2sccc21` (stereo unspecified), the inhibition was 40.4% (active).

`COc1ccccc1C1C(C#N)=C(N)Oc2c1c(-c1ccccc1)nn2-c1ccccc1` (stereo unspecified): the inhibition is 40.7% (active).

As to `O=C(/C=C/c1cccs1)NCc1cccnc1`, the inhibition was 8.39% (inactive).

With `CCOc1ccc(C(=O)NC2CCN(C(=O)Nc3ccccc3OC)CC2)cc1`, the inhibition was 6.63% (inactive).

Turning to `CCOC(=O)C/C(C)=N\Nc1ccc([N+](=O)[O-])cc1[N+](=O)[O-]`, the inhibition was 44.5% (active).

Take `O=C(CCC1CCCCC1)Nc1cc(C(F)(F)F)ccc1N1CCOCC1`: the inhibition was 27.5% (inactive).

As to `Cc1c(C(=O)Nc2cccc(Cl)c2)cn2c(nc3ccccc32)c1C#N`, the inhibition is 10.2% (inactive).

Turning to `NC(=O)c1ccc(CN2CCC(Cc3ccccc3)CC2)cc1`, the inhibition is -11.2% (inactive).

Take `CCCc1nc2c(c(=O)c3ccccc3n2C)c(=O)n1C1CCCCCC1`: the inhibition was 43.1% (active).

As for `Cc1ccc(CC(=O)Nc2ccc(OC(F)F)c(Cl)c2)cc1C`, the inhibition is 15.6% (inactive).

As to `COc1ccc(CN2CCN(Cc3ccc(OC)c(OC)c3OC)CC2)cc1`, the inhibition was -1.36% (inactive).

Regarding `NC(=O)c1ccsc1NC(=O)c1ccco1`, the inhibition was -3.6% (inactive).

As to `Cc1ccc(S(=O)(=O)Nc2ccc3ncccc3c2)cc1`, the inhibition is 18.6% (inactive).

Turning to `COc1cccc(CNS(=O)(=O)c2cc3c(cc2C)n(C)c(=O)c(=O)n3C)c1`, the inhibition is 8.44% (inactive).

As for `O=C(c1cn2ccccc2n1)N1CCc2c([nH]c3ccccc23)C1c1ccccn1` (stereo unspecified), the inhibition is 22.4% (inactive).

For the molecule `O=C(NCCN1C(=O)S/C(=C\c2cccnc2)C1=O)c1cccc(OC(F)F)c1`, the inhibition is 40.4% (active).

In the case of `CC(C)c1nccn1S(=O)(=O)c1cc([N+](=O)[O-])ccc1Cl`, the inhibition was 43.6% (active).

With `Nc1nc(CC(=O)CSc2ccc(Cl)cc2)nc(Nc2ccc(F)cc2)n1`, the inhibition was 1.48% (inactive).

On to `CCCCCCC(=O)N(O)C1CC(=O)N(c2ccccc2)C1=O` (stereo unspecified), for which the inhibition was 33.7% (inactive).

As for `O=S(=O)(c1ccc(-c2ccno2)s1)N1CCCCC1`, the inhibition was 9.27% (inactive).

On to `COc1cc(NC(=O)COC(=O)c2ccc([N+](=O)[O-])s2)cc(OC)c1OC`, for which the inhibition is 30.9% (inactive).

Turning to `Cc1cc(C)n(S(=O)(=O)c2cccc([N+](=O)[O-])c2)n1`, the inhibition was 12.8% (inactive).

In the case of `Cc1ccc(OC(=O)c2c(C)nn(-c3ccccc3)c2C)cc1`, the inhibition was 25.6% (inactive).

Turning to `CCOC(=O)C1CCN(C(=O)Cn2nc(C)c3c(C)n(-c4ccccc4)nc3c2=O)CC1`, the inhibition is 27.3% (inactive).

For `O=C(COC(=O)C1CCCO1)Nc1nc(-c2ccc(F)cc2)cs1` (stereo unspecified), the inhibition was 5.58% (inactive).

For the molecule `NNC(=O)c1oc2nc(-c3ccccc3)cc(-c3ccco3)c2c1N`, the inhibition is 19.9% (inactive).

`Cc1nnnn1/C(=C\c1ccccc1)C(=O)OCC(=O)N1CC2(C)CC1CC(C)(C)C2` (stereo unspecified): the inhibition is 56.1% (active).

`Cc1cccc(-n2ncc(Cl)c(Cl)c2=O)c1`: the inhibition was -25.8% (inactive).

Consider `Cc1cccc(C(=O)N2CCC(c3nc4ccccc4s3)CC2)c1`, for which the inhibition is 20.6% (inactive).

Consider `Cc1cc(Nc2ccccc2)n(CCC#N)n1`, for which the inhibition is -11.5% (inactive).

For the molecule `Cc1ccc(Cl)cc1NC(=O)C1CCCN(c2cnccn2)C1` (stereo unspecified), the inhibition is 12.5% (inactive).

For the molecule `Cc1ccc2[nH]c(C)c(CCNC(=O)NC3CCCCC3)c2c1`, the inhibition is 11.4% (inactive).

Consider `CCOC(=O)c1[nH]c2c(c1-c1ccccc1)C(=O)CC(c1ccc(Cl)cc1)C2` (stereo unspecified), for which the inhibition was 11.7% (inactive).

`CC1=C/C(=N\OS(=O)(=O)c2ccccc2)C=CC1=O`: the inhibition was 76.6% (active).

As for `Cc1ccc(S(=O)(=O)n2nc(OC(=O)C(C)(C)C)cc2N)cc1`, the inhibition was 25.5% (inactive).

Regarding `COc1ccccc1CCNC(=O)c1c(C)nn(CC(C)C)c1Cl`, the inhibition was 16.6% (inactive).

With `Cc1ccc(-c2cc(C(=O)N3CCc4ccccc4C3)no2)cc1`, the inhibition is 18.4% (inactive).

`O=C(Oc1ccc(-c2nc(-c3ccccn3)no2)cc1)c1ccccc1`: the inhibition is 51.2% (active).

Take `COc1ccc([N+](=O)[O-])cc1-c1nc2ccccc2nc1-c1ccccc1`: the inhibition was 38.3% (inactive).

Take `S=C(NCCc1ccccc1)Nc1ccccc1`: the inhibition is 19.1% (inactive).

`COC(=O)c1ccccc1NS(=O)(=O)c1ccc2[nH]c(=O)[nH]c2c1`: the inhibition was 5.53% (inactive).

For the molecule `CCc1nn(CCCC(=O)Nc2ccc(C)cc2C)c(=O)c2cc3occc3n12`, the inhibition is 41.6% (active).

Turning to `Cc1cc(C)cc(OCC(=O)NNC(=O)CCN2C(=O)c3ccccc3C2=O)c1`, the inhibition was 9.29% (inactive).

`CC1=CC(C)(C)Nc2ccc(OC(=O)C(Cc3ccccc3)N3C(=O)C4CCCCC4C3=O)cc21` (stereo unspecified): the inhibition is 25.9% (inactive).

For the molecule `CC(C)(C)NC(=O)NC(=O)COC(=O)C1(C)CC1(Cl)Cl` (stereo unspecified), the inhibition was 21.3% (inactive).

Consider `CN(C)CCN(C(=O)C1=COCCO1)c1nc2ccc(Cl)cc2s1`, for which the inhibition is 66.5% (active).

Take `Cc1ccccc1/C=C\c1nc(O)c([N+](=O)[O-])c(=O)[nH]1`: the inhibition is -8.34% (inactive).

With `O=C(O)c1ccn(COc2ccc(Br)cc2)n1`, the inhibition was -4% (inactive).

On to `COc1cccc(/C=C/C(=O)OCC(=O)N2CCN(c3ccccc3)CC2)c1`, for which the inhibition is 17.4% (inactive).

Regarding `COc1ccc2oc(C(=O)OCC(=O)N(CC(C)C)c3c(N)n(Cc4ccccc4)c(=O)[nH]c3=O)c(C)c2c1`, the inhibition is -2.22% (inactive).

Consider `O=C(NOCc1ccccc1)c1cccc([N+](=O)[O-])c1`, for which the inhibition was 21.3% (inactive).

On to `S=c1[nH]nc(-c2ccco2)n1/N=C/c1ccc(Br)s1`, for which the inhibition is 22.5% (inactive).

For `CC(C)Sc1nnc([C@H](Cc2ccccc2)NC(=O)OC(C)(C)C)o1`, the inhibition was 15.3% (inactive).

In the case of `CC(C)(C)c1cnnn1-c1ccc([N+](=O)[O-])cc1`, the inhibition was 12% (inactive).

Turning to `CC(=O)c1cccc(NC(=O)C2CCCN(S(=O)(=O)c3cccc4nonc34)C2)c1` (stereo unspecified), the inhibition is -2.16% (inactive).

With `CCN(CC(=O)NCc1ccco1)S(=O)(=O)c1ccc(F)cc1`, the inhibition was -17.2% (inactive).

Regarding `CC1CCN(S(=O)(=O)c2ccc3c(ccn3CC(=O)O)c2)CC1`, the inhibition was 6.77% (inactive).

For `CCc1nn(CCCC(=O)NCc2ccc(C)cc2)c(=O)c2cc3occc3n12`, the inhibition is 31.1% (inactive).

Turning to `O=C(Nc1cccc(Cl)c1)c1cncn1-c1ccc(F)cc1`, the inhibition is 41.7% (active).

Regarding `Cn1c(C(=O)N2CCCC(C(=O)NCc3ccccc3)C2)cc2sccc21` (stereo unspecified), the inhibition is -2.21% (inactive).

On to `COc1cccc(NS(=O)(=O)c2ccc3[nH]cc(C(=O)NCCCOC(C)C)c(=O)c3c2)c1`, for which the inhibition was 19.3% (inactive).

For `O=C(N/N=C/c1cccc(Br)c1)c1ccc(N2CCCC2=O)cc1`, the inhibition was -37.8% (inactive).

Take `COc1ccccc1NC(=O)N1CCCC1C(=O)NCc1cccs1` (stereo unspecified): the inhibition was 16.7% (inactive).

In the case of `CN=c1scc(-c2cc(OC)ccc2OC)n1/N=C/c1c(C)[nH]c2ccccc12`, the inhibition is 46% (active).

With `Cc1ccc(C(=O)COC(=O)CCN2C(=O)C3C4CC(C(Br)C4Br)C3C2=O)cc1` (stereo unspecified), the inhibition was 7.92% (inactive).

In the case of `CCc1cccc(CC)c1NC(=S)NCc1ccc2[nH]c(C)cc2c1`, the inhibition is 48.6% (active).
